KB-3-1 tox: KB-3-1 parental cell cytotoxicity; KB-3-1 viability, CellTiter-Glo ATP luminescence, 72 h; Potency, µM (titrated, usually from 46.1 µM), hits mostly cytotoxic; 400,000 tested, 1.4% active; AID 1347075; note: nearly all actives have a fitted effect of over 60% in size
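72 h, 37 °C compound treatment of KB-3-1 parental cells; CellTiter-Glo added, 10 min, luminescence read. Data corrected against DMSO-only plates and normalized before curve fitting.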
HT1080 IDH1KD tx: HT-1080 IDH1 knockdown cell toxicity (counter line); 360,000 tested, 2% active; AID 686971; HT-1080 IDH1 knockdown viability, ATP luminescence, 48 h; Potency, µM (titrated, usually from 46.1 µM), usual class: cytotoxic
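Viability of IDH1-knockdown HT-1080 fibrosarcoma cells was assessed by CellTiter-Glo after 48 h at 37 °C with titrated compound; concentration-effect curves were classified by fit quality and response size.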
KB-V1 cytotox: KB-V1 MDR subline cytotoxicity; Potency, µM (titrated, usually from 46.1 µM), actives largely listed as cytotoxic; KB-V1 MDR cells viability, CellTiter-Glo, 72 h; 400,000 tested, 3.4% active; note: nearly all actives have a fitted effect of over 60% in size
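Following 72 h at 37 degrees C with compound, KB-V1 cell viability was read by CellTiter-Glo luminescence, medium being phenol-red-free DMEM plus 10% FBS; concentration-response parameters came from normalized, curve-fitted qHTS data.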
SW480 rereplic: inducers of DNA re-replication in SW480 colon cancer cells. SW480 DNA re-replication, Hoechst DNA content imaging, 48 h. 340,000 tested, 1.8% active. Potency, µM (highest dose often 46.1 µM), hits mostly activators; note: nearly all actives have a fitted effect of over 55% in size
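Image-based read-out: total Hoechst fluorescence of nuclei (405 nm excitation, 500-530 nm emission), with hits raising the fraction of high-intensity nuclei. SW480 colon cells incubated 48 hr with compounds at 37 C.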
HT1080NT lethal: kills 2HG-producing HT-1080-NT fibrosarcoma cells; HT-1080-NT fibrosarcoma viability, CellTiter-Glo ATP luminescence, 48 h; 360,000 tested, 1.6% active; Potency, µM (series often up to 46.1 µM), usual class: cytotoxic;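 note: NT is the 2HG producing partner of a matched IDH1 knockdown line; nearly all actives have a fitted effect of over 55% in size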
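Compounds were tested in concentration-response format on HT-1080-NT cells for 48 hours at 37 degrees C. Cell viability came from CellTiter-Glo luminescence; curves were classified by r2, response magnitude and activity.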
MCF10A rerep: DNA re-replication induction in MCF 10a cells; MCF 10A DNA re-replication, Hoechst nuclear intensity, 48 h; Potency, µM (doses to about 46.1 µM), hits mostly activators; 350,000 tested, 2.9% active; AID 624296; note: nearly all actives have a fitted effect of over 50% in size
Each line names hits and unclear results; the compound was inactive in the other large screens. Sampled rows, rich in hits. Any-hit rate of the full collection: about 8%. Calls come from the whole dose curve; as a rule, active = well fitted curve in the direction sought with a large enough effect; inconclusive = small, poorly fitted or top-dose-only effect, or another doubt; inactive = no such curve, though single readings can be large; an effect the other way counts as inactive or inconclusive.

CC(C)(C)NC(=O)C(c1ccco1)N(C(=O)c1csnn1)c1ccccc1 (configuration not stated)	KB-V1 cytotox 15µM
COCCn1c(=N)c(S(=O)(=O)c2ccc(F)cc2)cc2c(=O)n3cccc(C)c3nc21	SW480 rereplic inconclusive, MCF10A rerep 3.7µM
Cc1ccc(-n2ncc(C(=O)NCCN3CCN(C)CC3)c2C2CCN(C(=O)OC(C)(C)C)CC2)c(C)c1	KB-V1 cytotox inconclusive (no result: HT1080 IDH1KD tx, SW480 rereplic, HT1080NT lethal, MCF10A rerep)
Cc1cc(C)cc(Nc2nc(-c3ccc(S(=O)(=O)N4CCCC4)cc3)cs2)c1	KB-3-1 tox 4.61µM, HT1080 IDH1KD tx inconclusive, KB-V1 cytotox inconclusive, HT1080NT lethal inconclusive
O=C(O)Cn1cnc2c(=S)nc[nH]c21	none
Cc1cc(C2=NNC(=NC3CC3)SC2)c(C)n1Cc1ccco1	KB-3-1 tox 3.26µM, HT1080 IDH1KD tx 7.31µM, KB-V1 cytotox 5.17µM, HT1080NT lethal 7.31µM, MCF10A rerep 6.51µM (no result: SW480 rereplic)
COc1ccc(C(=O)NCCCNC(=O)c2cccnc2)cc1Br	HT1080 IDH1KD tx 10µM, HT1080NT lethal inconclusive
COc1ccc(OC)c(-c2oc3ccccc3c(=O)c2O)c1	HT1080 IDH1KD tx inconclusive, SW480 rereplic inconclusive, HT1080NT lethal inconclusive
CCOc1ccccc1CNC(=O)C1CCN(c2nn3cc(-c4ccc(F)cc4)nc3s2)CC1	none (no result: HT1080 IDH1KD tx, SW480 rereplic, HT1080NT lethal, MCF10A rerep)
CCOC(=O)C1CCCN(C(=O)c2nn(-c3ccc(C)cc3)c(=O)c3c2c2ccccc2n3C)C1 (configuration not stated)	none (no result: HT1080 IDH1KD tx, SW480 rereplic, HT1080NT lethal, MCF10A rerep)
COc1cc(NC(=S)NCCN2CCOCC2)cc(OC)c1	none
COc1cccc(CN2C(=O)CCC2(C)C(=O)NC2CCCCC2)c1 (configuration not stated)	none
CCOC(=O)/C(=C\c1cccc(O)c1)c1nc2sc(C)c(C)c2c(=O)[nH]1	KB-3-1 tox inconclusive, HT1080 IDH1KD tx inconclusive, KB-V1 cytotox inconclusive, SW480 rereplic inconclusive, HT1080NT lethal inconclusive, MCF10A rerep 2.3µM
CC(CNS(=O)(=O)c1ccccc1)(c1ccccc1)N1CCCCC1 (configuration not stated)	KB-V1 cytotox inconclusive, SW480 rereplic 2.6µM
N#Cc1sc2nc(-c3ccccc3)cc(C(F)(F)F)c2c1N	SW480 rereplic 2.91µM
COc1cc(OC)cc(C(=O)OCC(=O)Nc2nnc(-c3ccccc3)o2)c1	KB-V1 cytotox inconclusive
Cc1ccc(-c2nnc(SC(C)C(=O)NCc3ccco3)n2C)cc1 (configuration not stated)	none (no result: HT1080 IDH1KD tx, SW480 rereplic, HT1080NT lethal, MCF10A rerep)
Cc1ccc(NC2=C/C(=N\S(=O)(=O)c3cccs3)c3ccccc3C2=O)c(C)c1	KB-3-1 tox 6.5µM, HT1080 IDH1KD tx 6.5µM, KB-V1 cytotox 5.2µM, SW480 rereplic 6.5µM, HT1080NT lethal 7.3µM, MCF10A rerep 6.5µM
COc1ccc2nc(Sc3c([N+](=O)[O-])nc(C)n3Cc3ccccc3)[nH]c2c1	KB-3-1 tox inconclusive, HT1080 IDH1KD tx 21µM, SW480 rereplic inconclusive, HT1080NT lethal inconclusive, MCF10A rerep inconclusive
O=C(/C=C/c1ccccc1)NC(NC(=S)Nc1cccc(O)c1)C(Cl)(Cl)Cl (configuration not stated)	KB-3-1 tox inconclusive, HT1080 IDH1KD tx inconclusive, KB-V1 cytotox inconclusive, HT1080NT lethal inconclusive, MCF10A rerep inconclusive
COc1cc(/C=C2\CCC(C)C3=C(c4cc(OC)c(OC)c(OC)c4)C(C#N)=C(N)OC32)cc(OC)c1OC (configuration not stated)	KB-3-1 tox inconclusive, HT1080 IDH1KD tx inconclusive, SW480 rereplic inconclusive, MCF10A rerep 8.2µM
O=C(/C=C/c1cccc(Cl)c1)c1ccc([N+](=O)[O-])o1	KB-3-1 tox inconclusive, HT1080 IDH1KD tx inconclusive, SW480 rereplic 1.5µM, HT1080NT lethal inconclusive, MCF10A rerep 2.3µM
COc1ccc(-n2c(CC3C(=O)N(C)c4ccc(C)cc43)nc3ccccc3c2=O)cc1 (configuration not stated)	none (no result: HT1080 IDH1KD tx, SW480 rereplic, HT1080NT lethal, MCF10A rerep)
Cc1cc(C(=O)N2CCCC(CO)(Cc3ccc(F)cc3)C2)c(C)o1 (configuration not stated)	KB-V1 cytotox inconclusive, SW480 rereplic inconclusive, MCF10A rerep 23µM
CC1Sc2ccc(S(=O)(=O)N3CCC(C(=O)Nc4cccc(Cl)c4)CC3)cc2NC1=O (configuration not stated)	KB-3-1 tox 14.6µM, HT1080 IDH1KD tx inconclusive, SW480 rereplic inconclusive, HT1080NT lethal inconclusive
COC(=O)CSc1nnc(CCc2ccccc2)n1C	KB-3-1 tox inconclusive, KB-V1 cytotox inconclusive
O=C(O)Cn1cc(C(=S)N2CCOCC2)c2ccccc21	none
COc1ccc(-c2nnn(CC(=O)N(C3CCCC3)C(C)C(=O)NC3CCCC3)n2)cc1OC (configuration not stated)	none
CCCc1cc(=O)oc2c3c(cc(OCC(=O)N[C@@H](C)C(=O)O)c12)OC(C)(C)CC3	none
COc1ccc(C2=NOC(C(=O)NCc3ccc(F)cc3)C2)cc1OC (configuration not stated)	HT1080 IDH1KD tx 1.12µM, KB-V1 cytotox 0.517µM, SW480 rereplic 2.06µM, HT1080NT lethal 1.26µM, MCF10A rerep 1.64µM
O=C(NC1CCN(Cc2ccccc2)CC1)c1cccc(S(=O)(=O)Nc2cc(C(F)(F)F)ccc2Cl)c1	KB-3-1 tox inconclusive, KB-V1 cytotox 23.1µM, MCF10A rerep inconclusive
CCCn1nc(C(=O)N2CC(=O)Nc3ccccc32)c2ccccc2c1=O	KB-3-1 tox 8.2µM, HT1080 IDH1KD tx inconclusive, KB-V1 cytotox 21µM, SW480 rereplic 15µM, HT1080NT lethal inconclusive, MCF10A rerep 15µM
COc1cccc(-c2nc(CS(=O)(=O)CC(=O)Nc3ccccc3C)c(C)o2)c1	none
Cc1ccc(Cl)cc1N1CCN(S(=O)(=O)c2c(C)[nH]c(C)c2C(=O)N2CCCC2)CC1	none
COC(=O)NCCOc1nc(N(C)C)nc(N(C)C)n1	none
CCOc1ccc(CCNC(=O)c2ccc3c(c2)c(C)c(C)n3C)cc1	none (no result: HT1080 IDH1KD tx, SW480 rereplic, HT1080NT lethal, MCF10A rerep)
COc1ccc(NC2CCCN(C(=O)CCc3cccc(Cl)c3)C2)cc1 (configuration not stated)	none
COC(=O)c1cn(C(=O)c2ccccc2Cl)c2ccccc12	KB-3-1 tox inconclusive, HT1080 IDH1KD tx inconclusive, MCF10A rerep inconclusive
Cc1ccc(C#N)c(SCc2ccccc2F)n1	SW480 rereplic inconclusive
CCOC(=O)c1ccc(NC(=O)CN2C(=O)CN(C(C)=O)C2=S)cc1	none
CN(C)c1ccc(CNC(=O)C2CCCN(S(=O)(=O)c3ccc4c(c3)oc(=O)n4C)C2)cc1 (configuration not stated)	none (no result: HT1080 IDH1KD tx, SW480 rereplic, HT1080NT lethal, MCF10A rerep)
COc1ccc(-n2nnnc2SCC(=O)N2CCOCC2)cc1	none
